The values below come from the antibiotic and cytotoxicity screens of Wong et al. (2023).

Hit rate of the full screen: of about 39,000 compounds, about 1,500 (3.8%) were called active. The full list was thinned out, with actives kept by preference.

This experiment concerns HSkMC (human skeletal muscle cells). Nature of the experiment: cytotoxicity call (relative viability < 0.9). The note with it: 10 µM.
As for `Cc1ccc(S(=O)(=O)Nc2ccc3c(c2)C(=O)N([C@H](C)CO)C[C@H](C)[C@@H](CN(C)Cc2ccc(C(F)(F)F)cc2)OCCCC[C@H](C)O3)cc1`, the cytotoxicity call is “inactive”.

`C[C@H](CO)N1C[C@H](C)[C@H](CN(C)S(=O)(=O)c2cccs2)Oc2ccc(NS(=O)(=O)c3cccs3)cc2C1=O`: the cytotoxicity call is “inactive”.

As for `O=C(Nc1ccc2ccccc2c1)c1ccc(Cl)cc1Cl`, the cytotoxicity call was “inactive”.

With `CO[C@H](CN(C)C(=O)c1ccc2c(c1)OCO2)[C@@H](C)CN([C@H](C)CO)S(=O)(=O)c1ccc(C)cc1`, the cytotoxicity call is “inactive”.

With `C[C@@H]1CN([C@@H](C)CO)C(=O)c2cc(NS(=O)(=O)c3cn(C)cn3)ccc2O[C@@H](C)CCCCO[C@@H]1CN(C)C(=O)Nc1cccc2ccccc12`, the cytotoxicity call is “active”.

With `C[C@H](CO)N1C[C@H](C)[C@H](CN(C)C(=O)CCC(F)(F)F)OCCCC[C@H](C)Oc2ccc(NS(=O)(=O)c3ccccc3)cc2C1=O`, the cytotoxicity call is “inactive”.

With `O=C(O)CCNC(=O)c1cncc(O)c1`, the cytotoxicity call was “inactive”.

`COc1ccc(NC(=O)Nc2cccc3c2O[C@@H](CN(C)S(=O)(=O)c2cn(C)cn2)[C@@H](C)CN([C@@H](C)CO)C3=O)cc1`: the cytotoxicity call is “inactive”.

Regarding `Cc1noc(C)c1NC(=O)N(C)C[C@H]1Oc2c(NC(=O)NC(C)C)cccc2C(=O)N([C@@H](C)CO)C[C@@H]1C`, the cytotoxicity call is “inactive”.

For `C[C@H]1CN([C@@H](C)CO)C(=O)c2cccc(NS(=O)(=O)c3ccc(Cl)cc3)c2O[C@@H]1CN(C)C(=O)Nc1ccc(C(F)(F)F)cc1`, the cytotoxicity call is “inactive”.

As for `Cc1noc(C)c1NC(=O)N(C)C[C@H]1Oc2ncc(C#CCN(C)C)cc2C(=O)N([C@H](C)CO)C[C@H]1C`, the cytotoxicity call was “inactive”.

Consider `Cc1noc(C)c1S(=O)(=O)Nc1ccc2c(c1)C(=O)N([C@H](C)CO)C[C@H](C)[C@@H](CN(C)S(=O)(=O)c1ccc(F)cc1)O2`, for which the cytotoxicity call is “inactive”.

Regarding `O[C@@H](COc1cccc2ncccc12)CN1CCN([C@@H]2c3ccccc3[C@@H]3[C@H](c4ccccc42)C3(F)F)CC1`, the cytotoxicity call was “active”.

In the case of `C[C@H]1CN([C@@H](C)CO)C(=O)c2cc(NS(=O)(=O)c3ccc(F)cc3)ccc2O[C@@H]1CN(C)Cc1ccc(-c2ccccc2)cc1`, the cytotoxicity call was “inactive”.

On to `CN1C(=O)c2cc(NC(=O)C3CCOCC3)ccc2OC[C@H]2O[C@H](CC(=O)NCc3ccc4c(c3)OCO4)CC[C@H]21`, for which the cytotoxicity call is “inactive”.

For the compound `N[C@H]1CCCN(c2ncccn2)C1`, the cytotoxicity call is “inactive”.

For `C[C@@H]1CN([C@@H](C)CO)C(=O)Cc2cc(NS(=O)(=O)c3ccccc3)ccc2O[C@H]1CN(C)Cc1ccc(Oc2ccccc2)cc1`, the cytotoxicity call is “inactive”.

With `CC(C)=CCCC(C)(O)C1CC=C(C)CC1` (configuration not stated), the cytotoxicity call is “active”.

For `C[C@@H]1CN([C@@H](C)CO)C(=O)c2c(c3ccccc3n2C)-c2ccccc2CO[C@@H]1CN(C)C(=O)[C@H](C)c1ccccc1`, the cytotoxicity call was “inactive”.

Turning to `C[C@@H]1CN([C@H](C)CO)C(=O)Cc2cc(NC(=O)Cc3cn(C)c4ccccc34)ccc2O[C@@H]1CN(C)Cc1ccc(Cl)c(Cl)c1`, the cytotoxicity call was “inactive”.

Consider `C[C@@H]1CN([C@@H](C)CO)C(=O)c2cc(NC(=O)Nc3cccc4ccccc34)ccc2O[C@@H](C)CCCCO[C@H]1CN(C)Cc1ccc2c(c1)OCO2`, for which the cytotoxicity call was “active”.

In the case of `COc1ccccc1N1CCN(CC(O)COc2cccc3ccccc23)CC1` (configuration not stated), the cytotoxicity call was “inactive”.

Consider `COc1cccc(C#Cc2ccc([C@H]3[C@H]4CN(S(=O)(=O)c5ccccc5C)CC(=O)N4[C@H]3CO)cc2)c1`, for which the cytotoxicity call is “inactive”.

On to `C[C@@H]1CN([C@@H](C)CO)C(=O)Cc2cc(NS(=O)(=O)c3cn(C)cn3)ccc2O[C@H]1CN(C)CC1CCCCC1`, for which the cytotoxicity call is “inactive”.

For the compound `C[C@H](CO)N1C[C@H](C)[C@H](CN(C)Cc2ccccc2)OCCCC[C@H](C)Oc2ccc(NC(=O)CCC(F)(F)F)cc2C1=O`, the cytotoxicity call is “inactive”.

As for `C[C@H](CO)N1C[C@H](C)[C@@H](CN(C)Cc2ccc(Oc3ccccc3)cc2)Oc2ccc(NC(=O)Nc3ccccc3)cc2CC1=O`, the cytotoxicity call is “inactive”.

Turning to `C[C@@H]1CN([C@H](C)CO)C(=O)c2cc(NC(=O)C3CCCCC3)ccc2O[C@@H](C)CCCCO[C@H]1CN(C)S(=O)(=O)c1cccs1`, the cytotoxicity call was “inactive”.

In the case of `COc1ccc(CN(C)C[C@H]2OCCCC[C@H](C)Oc3ccc(NC(=O)Cc4ccccc4)cc3C(=O)N([C@@H](C)CO)C[C@H]2C)cc1`, the cytotoxicity call was “inactive”.

On to `C[C@H]1CN([C@@H](C)CO)C(=O)Cc2cc(NC(=O)Nc3cc(Cl)cc(Cl)c3)ccc2O[C@H]1CN(C)S(=O)(=O)c1ccc(Cl)cc1`, for which the cytotoxicity call was “active”.

`C[C@@H]1CCCCO[C@H](CN(C)C(=O)c2ccccc2)[C@@H](C)CN([C@@H](C)CO)C(=O)c2cc(NC(=O)c3ccccc3)ccc2O1`: the cytotoxicity call is “inactive”.

Turning to `COc1ccc2cc(C(C)C(=O)O)ccc2c1` (configuration not stated), the cytotoxicity call is “inactive”.

For `Cc1cc(C(C)(C)C)c(O)c(C(C)(C)C)c1`, the cytotoxicity call was “active”.

`O=C(CCCCCCC(=O)Nc1ccc([C@H]2O[C@@H](CSc3ccncc3)C[C@H](c3ccccc3)O2)cc1)NO`: the cytotoxicity call was “inactive”.

Turning to `O=C(C[C@H]1C[C@H]2c3cc(NC(=O)Nc4ccccc4F)ccc3O[C@H]2[C@@H](CO)O1)NCc1ccc(Oc2ccccc2)cc1`, the cytotoxicity call is “active”.

Take `C[C@H](CO)N1C[C@H](C)[C@H](CN(C)C(=O)Nc2cccc(C(F)(F)F)c2)OCc2ccccc2-c2c(n(C)c3ccccc23)C1=O`: the cytotoxicity call was “active”.

In the case of `C[C@H]1CN([C@@H](C)CO)C(=O)Cc2cc(NC(=O)Nc3ccc(F)cc3)ccc2O[C@H]1CN(C)Cc1ccc(Oc2ccccc2)cc1`, the cytotoxicity call is “active”.

Turning to `C[C@@H]1CN([C@@H](C)CO)C(=O)c2cc(NC(=O)Nc3ccc(F)cc3)ccc2O[C@@H](C)CCCCO[C@@H]1CN(C)Cc1ccc(C(=O)O)cc1`, the cytotoxicity call was “inactive”.

With `C[C@@H]1CN([C@H](C)CO)C(=O)c2cc(NC(=O)Nc3ccccc3)ccc2O[C@H]1CN(C)Cc1ccc(Oc2ccccc2)cc1`, the cytotoxicity call was “inactive”.

For the compound `C[C@@H]1CCCCO[C@H](CN(C)Cc2ccc(Cl)c(Cl)c2)[C@H](C)CN([C@@H](C)CO)C(=O)c2cc(NC(=O)Cc3ccccc3)ccc2O1`, the cytotoxicity call is “inactive”.

Turning to `Clc1ccccc1C(c1ccccc1)(c1ccccc1)n1ccnc1`, the cytotoxicity call is “active”.

In the case of `C[C@@H]1CN([C@@H](C)CO)C(=O)Cc2cc(NC(=O)Nc3ccc(F)cc3)ccc2O[C@@H]1CN(C)Cc1ccc(Cl)c(Cl)c1`, the cytotoxicity call was “active”.

With `Cc1ccc(S(=O)(=O)N[C@@H](Cc2ccccc2)C(=O)NCCCn2cc(C(=O)NO)nn2)cc1`, the cytotoxicity call was “inactive”.

As for `CC(C)c1c(O)ccc2c1CCC1C(C)(C)CCCC21C` (configuration not stated), the cytotoxicity call is “inactive”.

With `C[C@@H]1CN([C@@H](C)CO)C(=O)c2cccc(NC(=O)Nc3ccccc3)c2O[C@H]1CN(C)Cc1ccc(Cl)c(Cl)c1`, the cytotoxicity call is “inactive”.

Turning to `CCCCCCO[C@@H](C)c1cccc(-c2csc(NC(=O)c3cc(Cl)c(/C=C(\C)C(=O)O)c(Cl)c3)n2)c1OC`, the cytotoxicity call was “active”.

For the compound `COc1ccc(S(=O)(=O)Nc2ccc3c(c2)C(=O)N([C@@H](C)CO)C[C@H](C)[C@H](CN(C)C(=O)NC2CCCCC2)OCCCC[C@H](C)O3)cc1`, the cytotoxicity call is “inactive”.

Turning to `COc1ccc(NC(=O)Nc2ccc3c(c2)C(=O)N([C@@H](C)CO)C[C@H](C)[C@@H](CN(C)C(=O)Cc2ccccc2)OCCCC[C@@H](C)O3)cc1`, the cytotoxicity call is “inactive”.

As to `C[C@@H]1CCCCO[C@H](CN(C)Cc2ccc3c(c2)OCO3)[C@H](C)CN([C@H](C)CO)C(=O)c2cc(NC(=O)Nc3ccc4c(c3)OCO4)ccc2O1`, the cytotoxicity call was “inactive”.

`C[C@H](CO)N1C[C@H](C)[C@@H](CN(C)Cc2cccc(C(F)(F)F)c2)OCc2ccccc2-c2c(n(C)c3ccccc23)C1=O`: the cytotoxicity call is “inactive”.

As to `Nc1ncnc2c1c(I)cn2[C@@H]1O[C@H](CO)[C@@H](O)[C@H]1O`, the cytotoxicity call is “inactive”.

For the compound `Cc1ccc(S(=O)(=O)N(C)C[C@@H]2OCCCC[C@@H](C)Oc3ccc(NS(=O)(=O)c4ccc(F)cc4)cc3C(=O)N([C@H](C)CO)C[C@H]2C)cc1`, the cytotoxicity call was “active”.

`O=C1[C@@H]2[C@H](C(=O)N1c1ccccc1)C13COC[C@H](c4ccccc4)N1C(=O)C2(C(=O)NCc1ccccc1)O3` (some centres not stated): the cytotoxicity call was “inactive”.

Turning to `C[C@@H]1CN([C@H](C)CO)C(=O)c2cc(NC(=O)Cn3cnnn3)ccc2O[C@H]1CN(C)CC1CCCCC1`, the cytotoxicity call was “inactive”.

In the case of `COc1ccc(C#Cc2ccc([C@H]3[C@H]4CN(S(=O)(=O)c5cn(C)cn5)CCCCN4[C@H]3CO)cc2)cc1`, the cytotoxicity call is “inactive”.

`CN1CCN(C(=O)C[C@H]2CC[C@@H]3[C@H](COC[C@@H](O)CN3S(=O)(=O)c3cccc(F)c3)O2)CC1`: the cytotoxicity call is “inactive”.

Take `COc1ccc([Si](C)(C)[C@H]2[C@H](CCO)O[C@@]3(C(=O)N(Cc4ccccc4)c4ccc(N5C(=O)c6cccc7cccc5c67)cc43)[C@@H]2C)cc1`: the cytotoxicity call is “inactive”.

In the case of `COC(=O)[C@@H]1OC(=O)[C@H]2O[C@@]23[C@]2(C)[C@@H](O)C[C@H]4C(C)(C)[C@H](OC(C)=O)C[C@H](OC(C)=O)[C@]4(C)[C@@H]2CC[C@@]13C`, the cytotoxicity call is “inactive”.

`Cc1noc(C)c1S(=O)(=O)Nc1ccc2c(c1)C(=O)N([C@@H](C)CO)C[C@H](C)[C@H](CN(C)S(=O)(=O)c1cccs1)O2`: the cytotoxicity call is “inactive”.

Turning to `C[C@@H]1CCCCO[C@@H](CN(C)Cc2ccc3c(c2)OCO3)[C@@H](C)CN([C@@H](C)CO)C(=O)c2cc(NC(=O)Nc3ccc(C(F)(F)F)cc3)ccc2O1`, the cytotoxicity call was “active”.
